Data on 1 molecule can be found in PubChem BioAssay AID743421 (Vanderbilt Specialized Chemistry Center, 2014).

This assay has as its target Metabotropic glutamate receptor 6 (Homo sapiens) (UniProt O15303). In words: off-target activity check on mGlu6 receptor – cell-based, GIRK thallium flux, agonist curve fold shift, selectivity assay for mGlu8/mGlu7 PAM project, profiling panel (AID 743421). To be noted: mGlu6/GIRK cells, thallium flux (Fluo Zn); agonist CRC fold shift; at 10 µM; stronger effect = higher value.

Metabotropic glutamate receptor 6 (Homo sapiens), sequence (O15303 whole entry, looked up): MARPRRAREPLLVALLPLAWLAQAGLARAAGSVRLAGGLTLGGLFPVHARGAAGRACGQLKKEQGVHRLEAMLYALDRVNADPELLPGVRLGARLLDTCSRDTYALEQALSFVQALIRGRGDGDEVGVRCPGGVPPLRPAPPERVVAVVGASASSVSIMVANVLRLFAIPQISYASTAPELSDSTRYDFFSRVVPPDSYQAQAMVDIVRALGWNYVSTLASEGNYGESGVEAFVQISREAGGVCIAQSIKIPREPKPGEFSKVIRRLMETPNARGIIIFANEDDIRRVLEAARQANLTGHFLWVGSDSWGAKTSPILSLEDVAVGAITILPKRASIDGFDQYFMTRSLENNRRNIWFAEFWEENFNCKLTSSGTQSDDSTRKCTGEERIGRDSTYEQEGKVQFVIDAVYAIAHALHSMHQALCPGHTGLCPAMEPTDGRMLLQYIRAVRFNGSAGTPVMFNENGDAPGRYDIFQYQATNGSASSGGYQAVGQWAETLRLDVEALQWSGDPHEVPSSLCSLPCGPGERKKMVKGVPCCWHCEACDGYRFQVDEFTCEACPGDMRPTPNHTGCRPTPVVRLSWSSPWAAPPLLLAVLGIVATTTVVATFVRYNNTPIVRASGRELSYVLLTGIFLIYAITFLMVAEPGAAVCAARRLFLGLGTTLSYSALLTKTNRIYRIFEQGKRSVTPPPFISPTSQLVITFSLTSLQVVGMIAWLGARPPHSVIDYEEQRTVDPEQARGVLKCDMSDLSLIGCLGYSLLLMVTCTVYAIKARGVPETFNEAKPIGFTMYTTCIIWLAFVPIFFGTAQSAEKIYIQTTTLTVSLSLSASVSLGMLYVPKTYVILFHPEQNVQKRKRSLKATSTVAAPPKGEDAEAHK

As to `COC(=O)c1ccc(-n2c(C)cc(C(=O)CSc3ccc(NC(C)=O)cc3)c2C)cc1`, the fold shift was 2.59.
